Source: PubChem BioAssay
PHOSPHO1 inh: inhibitors of human PHOSPHO1 phosphatase. Q8TCT1. recombinant PHOSPHO1, absorbance phosphatase assay. inhibition, % at 13.3 µM. actives 1.1% (n = 290,000); in the data active = inhibition above about 60%
Calb FLC: C. albicans growth modulation with fluconazole | C. albicans CaCi-2 (fluconazole-resistant clinical isolate) + fluconazole, Alamar Blue growth, 48 h | growth inhibition, % (concentration not given with the values) | actives 0.57% (n = 300,000) | AID 1979;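 active = growth inhibition above about 58% in most replicates, limit read from the data, passing the limit was not always enough; inconclusive = exactly half the replicates above a set limit; inactive = most replicates below a set limit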;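 also: all wells also contain fluconazole at 8 µg/ml as a sub-toxic cotreatment; 0% = median of DMSO wells and 100% = median of geldanamycin control wells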
Efflux pump inh: antifungal efflux pump inhibition, Nile Red retention | S. cerevisiae Candida pump triplex | inhibition, % at 10 µM | actives 0.44% (n = 330,000) | AID 485275;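 active = plate passing quality check with inhibition over a set limit, or well fluorescence over plate mean plus 4 SD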;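 also: Nile Red retained in pooled yeast measured as flow cytometry median fluorescence; 0% = buffer negative control and 100% = Enniatin B positive control; higher means more Nile Red kept so more efflux inhibition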
Cardio protect: protects H9c2 cardiomyocytes from peroxide injury | H2O2 injury protection, ATPLite, 2 h | protection from H2O2 cell death, % at 20 µM | actives 0.63% (n = 360,000);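 active = compounds giving at least 50% protection of heart cells from peroxide-induced death in the single-dose screen, raw or plate-pattern-corrected value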;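 also: 0% = DMSO wells with peroxide and 100% = DMSO wells without peroxide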
KCC2 mod: KCC2 (human) Cl- transport modulation | Q9H2X9 | KCC2 cells, thallium flux FluoZin-2 fluorescence | B-score of Tl+ flux slope (higher = more flux/activation; lower = inhibition) at 10 µM | actives 2.2% (n = 190,000);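 active = thallium flux slope and its plate-corrected score both differing from the plate sample mean at a set confidence after two filtering rounds, in either direction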;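 also: slope of fluorescence scaled to starting intensity during 10 to 20 s after thallium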
Target sequence (Q9H2X9 whole entry, looked up): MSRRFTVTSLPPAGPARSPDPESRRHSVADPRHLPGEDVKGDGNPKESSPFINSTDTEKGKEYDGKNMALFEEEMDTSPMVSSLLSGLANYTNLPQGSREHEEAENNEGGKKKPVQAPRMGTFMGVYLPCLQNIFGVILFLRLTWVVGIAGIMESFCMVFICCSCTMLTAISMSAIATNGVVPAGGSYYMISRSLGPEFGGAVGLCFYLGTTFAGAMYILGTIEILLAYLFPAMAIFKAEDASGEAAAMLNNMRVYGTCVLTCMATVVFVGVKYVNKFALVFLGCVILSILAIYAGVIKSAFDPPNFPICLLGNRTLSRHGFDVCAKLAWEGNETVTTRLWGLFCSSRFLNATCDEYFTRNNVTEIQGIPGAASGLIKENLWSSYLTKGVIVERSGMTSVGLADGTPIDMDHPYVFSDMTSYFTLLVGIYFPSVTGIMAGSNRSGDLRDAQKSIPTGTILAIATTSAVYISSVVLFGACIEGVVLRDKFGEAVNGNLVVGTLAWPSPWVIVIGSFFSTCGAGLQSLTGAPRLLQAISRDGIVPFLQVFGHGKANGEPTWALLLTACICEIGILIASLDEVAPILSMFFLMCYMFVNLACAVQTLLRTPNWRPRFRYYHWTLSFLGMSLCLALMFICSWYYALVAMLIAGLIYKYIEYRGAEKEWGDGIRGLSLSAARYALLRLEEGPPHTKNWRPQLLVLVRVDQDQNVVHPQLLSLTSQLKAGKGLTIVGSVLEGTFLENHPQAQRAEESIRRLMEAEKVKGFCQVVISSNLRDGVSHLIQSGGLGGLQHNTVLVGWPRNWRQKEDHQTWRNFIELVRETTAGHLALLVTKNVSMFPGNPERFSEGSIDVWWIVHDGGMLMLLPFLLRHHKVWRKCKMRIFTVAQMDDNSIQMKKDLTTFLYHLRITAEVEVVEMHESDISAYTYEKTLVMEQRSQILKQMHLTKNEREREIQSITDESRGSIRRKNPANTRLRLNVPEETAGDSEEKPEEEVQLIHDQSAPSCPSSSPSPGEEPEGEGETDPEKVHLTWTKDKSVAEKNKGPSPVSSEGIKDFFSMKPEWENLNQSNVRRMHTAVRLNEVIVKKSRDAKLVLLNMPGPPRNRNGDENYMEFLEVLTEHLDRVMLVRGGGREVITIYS
KCC2 sec1: confirmation of human KCC2 transport modulators; actives 15% (n = 3,700); HEK293-KCC2, thallium flux, FluoZin2 fluorescence; hits give high values; normalised thallium flux (F/F0 slope) at 10 µM; shares compounds with KCC2 mod;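 active = thallium flux slope above the same plate's solvent-only control mean plus 3 SD; inconclusive = the two replicate wells disagree; inactive = no significant difference from solvent-only control wells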
KCC2 bumet counter: bumetanide-insensitive thallium flux in KCC2 cells with ouabain, counter-screen; normalized thallium flux at 10 µM; actives 49% (n = 3,700); HEK293-KCC2 + bumetanide/ouabain, thallium flux FluoZin2; hits give high values; shares compounds with KCC2 mod;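 active = thallium entry rate above the same plate's blocked-transporter control wells by more than 3 SD; inconclusive = the two repeat wells disagree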;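 also: raw slope of fluorescence over initial fluorescence between 10 and 20 s after thallium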
KCC2 sec2: KCC2 (human) modulation, second secondary assay | shares compounds with KCC2 mod | HEK293-KCC2, thallium flux FluoZin2 fluorescence; actives lie on both sides; F/F0 rise rate, 10–20 s post-thallium | actives 23% (n = 3,700) | normalized thallium flux at 10 µM | AID 1715;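 active = thallium flux slope more than 3 SD above or below the plate's solvent-only control mean, mostly below; inconclusive = the two repeat wells disagreed; inactive = no significant shift from solvent-only controls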;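 also: raw slope with 0.1% DMSO as baseline and bumetanide as block control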
HEK293 Tl flux: acts in parental HEK cells, KCC2 counter-screen. thallium flux rate (normalised fluorescence) at 10 µM. shares compounds with KCC2 mod. actives 46% (n = 3,700). HEK293 parental cells, thallium flux FluoZin2, ouabain; baseline-ratio fluorescence slope, 10–20 s after thallium. AID 1716;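 active = thallium flux rate significantly above the same plate's solvent-only control wells, beyond their mean plus 3 SD; inconclusive = the two replicate wells gave conflicting results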
KCC2 retest ouab: confirmation of human KCC2 modulators with ouabain; shares compounds with KCC2 mod; HEK293-KCC2, thallium flux FluoZin2 fluorescence; bidirectional: low = inhibitor, high = activator; raw Tl+ flux slope (below DMSO = inhibition, above = activation) at 10 µM; actives 48% (n = 3,700); AID 1717;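 active = thallium flux slope beyond 3 SD from same-plate DMSO control mean in most replicates, usually higher, sometimes lower; inconclusive = repeat tests gave conflicting results; inactive = no significant difference from controls in most replicates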;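 also: slope of initial-normalized fluorescence between seconds 10 and 20 after thallium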
HEK293 Tl flux2: parental HEK flux effect, counter-screen 2. shares compounds with KCC2 mod. actives 33% (n = 3,700). AID 1718. thallium flux slope at 10 µM. HEK293 parental, thallium flux FluoZin-2 fluorescence slope;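 active = thallium flux slope above the same plate's solvent-control mean plus 3 SD in both duplicate wells; inconclusive = duplicate wells that disagreed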;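 also: run without ouabain in cells lacking the KCC2 cotransporter; slope of fluorescence scaled to its starting value between 10 and 20 s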
Numbers without * were called inactive. A selection: hits, their analogues and other compounds. The true share with any hit is near 3.3%.

For O=C(CNC(=O)c1ccccc1F)Nc1ccc2c(c1)OCO2 the results were Efflux pump inh 0 and Cardio protect -4.
CC(=O)C1CCN(Cc2ccccc2)CC1 was read as PHOSPHO1 inh 4, Calb FLC 5, Efflux pump inh 0 and Cardio protect -2.
`Cc1cccc(-n2ccnc2CN2CCN(C(C)C)C(CCO)C2)c1` (centres undefined) gave PHOSPHO1 inh 27, Calb FLC -8, Efflux pump inh 0, Cardio protect 5 and KCC2 mod -0.051.
CCCc1cc(C(=O)Nc2sc(C)c(CC)c2C#N)no1 was read as PHOSPHO1 inh 30, Calb FLC 11, Efflux pump inh 0, Cardio protect -14, KCC2 mod 9.7*, KCC2 sec1 0.012, KCC2 bumet counter 0.026*, KCC2 sec2 0.037, HEK293 Tl flux 0.021*, KCC2 retest ouab 0.029* and HEK293 Tl flux2 0.013*.
`COc1ccc(OCC(=O)Nc2c3c(nn2-c2ccc(OC)cc2)CS(=O)(=O)C3)cc1` gave PHOSPHO1 inh 24, Calb FLC 1, Efflux pump inh 1 and Cardio protect -1.
Screening CC1Cc2ccccc2N1C(=O)c1ccc(N2CCCCC2)c([N+](=O)[O-])c1 (centres undefined) returned PHOSPHO1 inh -4, Calb FLC -2, Efflux pump inh -2, Cardio protect -1, KCC2 mod -4.7*, KCC2 sec1 0.011, KCC2 bumet counter inconclusive, KCC2 sec2 inconclusive, HEK293 Tl flux 0.0069, KCC2 retest ouab 0.013* and HEK293 Tl flux2 0.01.
`O=C(NC(=S)N1CCc2ccccc21)c1ccc(Br)o1` gave PHOSPHO1 inh 21, Calb FLC 20, Efflux pump inh 0, Cardio protect 2, KCC2 mod 65*, KCC2 sec1 0.063*, KCC2 bumet counter 0.086*, KCC2 sec2 0.09*, HEK293 Tl flux 0.098*, KCC2 retest ouab 0.09* and HEK293 Tl flux2 0.11*.
For COc1ccc2[nH]c(C(=O)N/N=C/c3ccccc3OC)cc2c1 the results were PHOSPHO1 inh 36, Calb FLC 3, Efflux pump inh 0 and Cardio protect 38.
`NC(=S)Nc1cccc(Cl)c1` gave PHOSPHO1 inh -5, Calb FLC -7, Efflux pump inh 0, Cardio protect -6 and KCC2 mod -0.48.
Screening COc1cc(NC(=O)C(C)C)ccc1NC(=O)c1ccco1 returned PHOSPHO1 inh -8, Calb FLC -14, Efflux pump inh 0 and Cardio protect -2.
COc1ccc(NC(=O)c2ccc(Br)o2)cc1 was read as PHOSPHO1 inh -6, Calb FLC -4, Efflux pump inh 0, Cardio protect -10 and KCC2 mod 0.29.
